Assay results: publication PMC4336329 (PLoS ONE, 2015)
The campaign covered roughly 310,000 compounds. About 14,000 (4.5%) showed an effect of 50% or more. Effects have a minus sign here. What follows is part of a selection rich in strong results, with near analogues and random picks from the rest.

target: human ether-à-go-go-related gene (hERG) potassium channel (human, UniProt Q12809); assay: primary screen, population patch clamp on CHO cells stably expressing hERG; higher = less effect of the substance
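Further: peak tail current of the secondary pulse compared with the same well before compound.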

Chain of human ether-à-go-go-related gene (hERG) potassium channel (Q12809 whole entry, looked up): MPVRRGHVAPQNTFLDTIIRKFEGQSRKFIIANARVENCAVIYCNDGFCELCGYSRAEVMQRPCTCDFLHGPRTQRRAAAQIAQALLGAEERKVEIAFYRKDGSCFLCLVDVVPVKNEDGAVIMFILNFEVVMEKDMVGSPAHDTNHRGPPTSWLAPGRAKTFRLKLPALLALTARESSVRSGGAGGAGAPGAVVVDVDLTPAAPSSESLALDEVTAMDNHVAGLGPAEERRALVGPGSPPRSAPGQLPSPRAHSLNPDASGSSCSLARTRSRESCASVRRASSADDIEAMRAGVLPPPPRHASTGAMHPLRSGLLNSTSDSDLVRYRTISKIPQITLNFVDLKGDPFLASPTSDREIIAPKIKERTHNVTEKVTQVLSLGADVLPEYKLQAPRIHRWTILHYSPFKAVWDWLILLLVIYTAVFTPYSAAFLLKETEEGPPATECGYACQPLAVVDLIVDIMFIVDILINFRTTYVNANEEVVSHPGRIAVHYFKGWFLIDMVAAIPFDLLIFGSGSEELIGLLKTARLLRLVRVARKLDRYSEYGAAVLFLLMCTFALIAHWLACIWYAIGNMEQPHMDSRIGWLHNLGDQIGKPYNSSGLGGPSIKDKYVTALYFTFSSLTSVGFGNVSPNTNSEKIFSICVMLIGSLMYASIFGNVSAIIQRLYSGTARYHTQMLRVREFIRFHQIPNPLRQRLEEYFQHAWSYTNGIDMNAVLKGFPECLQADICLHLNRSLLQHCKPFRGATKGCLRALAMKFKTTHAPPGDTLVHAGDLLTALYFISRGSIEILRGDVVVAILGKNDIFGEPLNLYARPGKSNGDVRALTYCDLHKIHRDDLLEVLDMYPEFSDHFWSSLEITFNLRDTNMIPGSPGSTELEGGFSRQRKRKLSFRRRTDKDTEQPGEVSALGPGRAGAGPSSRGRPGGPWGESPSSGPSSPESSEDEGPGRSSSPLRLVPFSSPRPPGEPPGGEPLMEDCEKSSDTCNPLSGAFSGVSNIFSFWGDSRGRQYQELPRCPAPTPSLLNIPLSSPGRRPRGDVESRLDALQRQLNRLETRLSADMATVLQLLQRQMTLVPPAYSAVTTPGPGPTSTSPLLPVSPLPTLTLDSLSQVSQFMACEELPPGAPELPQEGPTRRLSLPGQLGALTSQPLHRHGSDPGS

Row | SMILES | hERG current change (%, negative = inhibition) at 10uM [%]
1 | COc1ccccc1N(C(=O)c1ccco1)C(C(=O)NC1CCCC1)c1cccnc1 (stereo not shown) | -0.441
2 | CC1(C)Cc2cccc(OCC(=O)N3CCN(c4ccc([N+](=O)[O-])cc4)CC3)c2O1 | -70.3
3 | CCN(CC)C(=O)c1n[nH]c(=O)c2ccccc12 | 4
4 | CCc1cc(CNC(=O)c2ccc(OC3CCN(CCc4ccccc4)CC3)cc2)on1 | -75.5
5 | N#Cc1cccc(Nc2c3c(nc4ccccc24)CCC3)c1 | -72.2
6 | Cc1ccc(CN2CCN(Cc3c(C)nn(C(C)C)c3C)CC2CCO)o1 (stereo not shown) | -7.24
7 | COc1ccc(C2=NOC(C)(c3nnc(-c4ccncc4)o3)C2)cc1 (stereo not shown) | 1.73
8 | CN1CCC(=C(c2ccc(Cl)cc2)c2ccccn2)CC1.O=C([O-])/C=C\C(=O)[O-] | -40.5
9 | COc1ccc(N2C(=O)C(OC(C)=O)C2c2ccc(C)cc2)cc1 (stereo not shown) | 17.3
10 | C/C(CC(=O)Nc1ccc(N(C)C)cc1)=N\NC(=O)c1ccccn1 | 7.77
11 | Cc1ccccc1C1=NC(C(F)(F)F)(C(F)(F)F)c2c(n(C)c(=O)n(C)c2=O)N1 | 3.5
12 | CCCOC(=O)c1[nH]c2c(c1C)C(=O)CC(c1ccc(OC)c(OC)c1)C2 (stereo not shown) | -4.07
13 | COc1ccc(CC2(CO)CCN(C(C)Cc3ccc(Cl)cc3)CC2)cc1 (stereo not shown) | -80.4
14 | O=C(CCN1CCN(Cc2ccccc2)CC1)NNC(=O)Nc1cccc(Cl)c1 | -47
15 | Br.c1ccc(CN2CCC(N=C3NN=C(c4ccc5c(c4)OCCO5)CS3)CC2)cc1 | -43.1
16 | O=c1[nH]cccc1-c1nc2ccccc2n1Cc1ccc(F)cc1 | -22.5
17 | O=C(CCC(=O)Nc1ccccc1)NNC(=O)C(c1ccccc1)c1ccccc1 | -0.585
18 | O=C(CSc1nnc(-c2ccncc2)n1Cc1ccco1)c1ccc(Cl)cc1 | -46
19 | O=C(CN1CCN(CC(=O)Nc2ccccn2)CC1)Nc1ccccn1 | -36
20 | O=C(NC1CC2CCCC(C1)N2C(=O)NC1CCCCC1)c1ccc(F)cc1 (stereo not shown) | 4.98
21 | CC(Oc1ccccc1)C(=O)NC1C(=O)N2C1SC(C)(C)C2C(=O)[O-].[K+] (stereo not shown) | 35.9
22 | Cc1ccc2nc(-c3ccc4c(c3)OCCO4)cn2c1 | -16
23 | CC(C)NC(=O)COc1coc(CN2CCN(C(=O)c3ccco3)CC2)cc1=O | 10.3
24 | CCN(CC)C(=O)CSc1nnc(SCc2ccc(Cl)cc2)s1 | -3.44
25 | COC(=O)c1[nH]c2ccc(C)cc2c1NC(=O)CN1CCN(C(=O)c2ccccc2)CC1.Cl | -52.1
26 | CCN(CC)S(=O)(=O)c1cccc(C(=O)OC2CC(C)OC2=O)c1 (stereo not shown) | 12.7

Row | SMILES | hERG current change (%, negative = inhibition) at 10uM [%]
27 | Cc1ccnc(NC(=S)NC(=O)c2ccco2)c1 | -10.3
28 | CCOC(=O)C1(CCOc2ccccc2)CCN(Cc2cccc3nonc23)CC1 | -28.6
29 | O=C(COC(=O)c1cc([N+](=O)[O-])ccc1N1CCOCC1)c1ccccc1 | -20.1
30 | O=C(Cc1ccccc1[N+](=O)[O-])NCc1ccc(Cl)cc1 | 5.25
31 | O=C(O)C1CCCCC1C(=O)Nc1cc(Cl)ccc1Cl (stereo not shown) | 10.3
32 | CCOC(=O)N1CCC(N2Cc3cccc(C(=O)NC(C)c4ccc5c(c4)OCCO5)c3C2=O)CC1 (stereo not shown) | -67.5
33 | CCn1c(SCc2ccc(C)cc2)nnc1C1CCN(S(=O)(=O)c2ccc(OC)cc2)CC1 | -64.5
34 | Cc1ccc(OCC(=O)NCCO)c(Br)c1 | 14.3
35 | Cc1c(NC(=S)NC(=O)c2ccccc2Cl)c(=O)n(-c2ccccc2)n1C | 33.4
36 | CC(CNC(=O)CCC(=O)N1CCOc2ccccc21)c1ccccc1 (stereo not shown) | -9.84
37 | CCOc1cc(/C=N/NC(=O)c2cccnc2)ccc1OCC(=O)N(C)C | 19.3
38 | O=C(Nc1ccc(-c2nc3ccccc3s2)cc1)C1=COCCO1 | 22.2
39 | COCC(=O)Nc1cccc(-c2ccc3nncn3n2)c1 | 9.97
40 | CCCC(=O)Nc1nnc(-c2ccco2)s1 | 2.55
41 | CC(C)C(NC(=O)c1ccccc1)C(=O)N1CCN(C/C=C/c2ccccc2)CC1 (stereo not shown) | -41.2
42 | COc1ccc(NC(=O)CN2CCN(c3ccccc3C)CC2)cc1 | -41.2
43 | O=C(N/N=C/c1ccc[nH]1)c1ccccc1OCc1ccccc1Cl | -25.5
44 | Cc1nn(CC(=O)NC2(C#N)CCCCC2)c(C)c1[N+](=O)[O-] | 3.09
45 | O=C(Cc1cccs1)N1CCCC(c2nc3c(nnn3Cc3cccc(Cl)c3)c(=O)[nH]2)C1 (stereo not shown) | -55.6
46 | CCn1c2ccc(F)cc2c2nnc(SCCN3CCCCC3)nc21 | -61
47 | CCC(C)[C@H](NC(=O)NCc1ccc(OC)c(OC)c1)C(=O)O (stereo partly shown) | 7.82
48 | CCC1Oc2ccc(C)cc2N(CC(=O)NCCCN2CCN(Cc3ccccc3)CC2)C1=O (stereo not shown) | -53.9
49 | c1ccc(CSc2ccc(-c3cccnc3)nn2)cc1 | -13.7
50 | O=C(CSc1ccc(-c2ccco2)nn1)Nc1ccccc1 | -47.6
51 | Cc1ccc(C)c(OCCCNC2CCCC2)c1C.O=C(O)C(=O)O | -10.3
52 | COc1ccc(S(=O)(=O)NCc2cc(=O)n(C)c(=O)n2C)cc1C | 22.6
